According to PubChem BioAssay (NCATS):
Records with an inconclusive call do not appear. The source made the active and inactive calls. The call rests on the fitted dose curve; in most records, active means well fitted inhibition curve with a large enough effect; inconclusive means small, poorly fitted or top-dose-only effect; inactive means flat fitted curve, though single readings scatter.

What was measured:
[1] = target: Glutathione peroxidase 1 (Homo sapiens) (UniProt P07203); experiment: Primary qHTS Assay for Inhibitors of Recombinant Selenoprotein Glutathione Peroxidase 1 (GPX1) (AID 1845191); further: nearly all actives have a fitted effect of over 65% in size
Glutathione peroxidase 1 (Homo sapiens), sequence (P07203 whole entry, looked up): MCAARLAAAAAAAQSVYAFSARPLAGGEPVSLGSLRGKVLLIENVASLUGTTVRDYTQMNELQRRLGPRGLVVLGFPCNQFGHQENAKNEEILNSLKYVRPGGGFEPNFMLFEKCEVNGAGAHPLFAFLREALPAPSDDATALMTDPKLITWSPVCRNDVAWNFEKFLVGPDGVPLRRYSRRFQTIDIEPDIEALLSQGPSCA
Summary of the method: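 Recombinant GPX1 (10 nM final) was preincubated with compound for 30 min at room temperature, then reacted with 1 mM GSH, 0.5 mM CHP, 0.5 mM NADPH and 100 nM glutathione reductase; NADPH fluorescence (340/450 nm) was read at 0 and 15 min.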

[2] = target: Phospholipid hydroperoxide glutathione peroxidase GPX4 (Homo sapiens) (UniProt P36969); experiment: Primary qHTS Assay for Inhibitors of Recombinant Selenoprotein Glutathione Peroxidase 4 (GPX4) (AID 1845192); further: nearly all actives have a fitted effect of over 65% in size
Phospholipid hydroperoxide glutathione peroxidase GPX4 (Homo sapiens), sequence (P36969 whole entry, looked up): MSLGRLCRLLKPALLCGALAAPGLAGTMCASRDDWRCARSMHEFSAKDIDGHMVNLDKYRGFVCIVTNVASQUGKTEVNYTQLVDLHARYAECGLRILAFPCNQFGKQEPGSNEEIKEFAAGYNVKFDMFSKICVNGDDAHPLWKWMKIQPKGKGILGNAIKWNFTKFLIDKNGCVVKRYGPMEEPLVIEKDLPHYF
Summary of the method: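 GR-coupled readout: 100 nM GR, 1 mM GSH, 0.5 mM NADPH; NADPH fluorescence (ex 340/em 450 nm) read at t=0 and after 15 min RT. GPX4 200 nM, preincubated 30 min with compound; substrate 0.5 mM CHP.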

[3] = target: Luciferin 4-monooxygenase (Photinus pyralis) (UniProt P08659); experiment: Primary firefly luciferase (FLuc) qHTS assay for identification of artifact compounds. (AID 1845220); further: nearly all actives have a fitted effect of over 60% in size
Summary of the method: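 Reaction readout was CCD-imaged luminescence, taken 5 min after adding 10 nM purified firefly enzyme to compound-treated wells holding 10 uM luciferin and ATP in pH 7.6 buffer.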

Measured: Potency

C[C@H]1/C=C/C=C/C=C/C=C/C=C/[C@@H](O)[C@H](C(=O)O)[C@H](O)C[C@H](O)CCC[C@H](O)C[C@H](O)C[C@H](O)[C@@H](C)C(=O)O[C@@H]1C
inactive: all assays above

CC1(C)Oc2ncnc(N)c2N=C1c1ccc(C2CCC(CC(=O)O)CC2)cc1 (stereo not drawn)
inactive: all assays above

COc1ccc(N2CCN(CCCNC(=O)Cn3c(=O)c4cccn4c4c(C)ccnc43)CC2)cc1
inactive: all assays above

CC1CC(=O)[C@]2(O)C(C(=O)OCCc3ccc(O)cc3)=CO[C@@H](O[C@@H]3O[C@H](CO)[C@@H](O)[C@H](O)[C@H]3O)[C@H]12 (stereo partly drawn)
inactive: all assays above

CC1CCCCCCCc2cc(O)cc(O)c2C(=O)O1 (stereo not drawn)
inactive: all assays above

Cc1nc(-c2cccnc2)sc1C(=O)Nc1ccccc1-c1cn2c(CN3CCOCC3)csc2n1
inactive: all assays above

CC1=C2C(=O)C=C(CO)C2[C@H]2OC(=O)[C@H](C)[C@@H]2[C@@H](OC(=O)Cc2ccc(O)cc2)C1 (stereo partly drawn)
inactive: all assays above

N#Cc1cccc(-c2c[nH]c3ncnc(N4CCOCC4)c23)c1
inactive: all assays above

CC1(C)C(=O)N2c3ccccc3C(O)(CC(C(=O)O)n3cnc4ccccc4c3=O)C2N1O (stereo not drawn)
inactive: all assays above

O=C(O)CC1(O)C(=O)Nc2ccccc21 (stereo not drawn)
inactive: all assays above

CS(=O)(=O)c1ccccc1N1CCN(c2nc3c(c(=O)[nH]2)CSCC3)CC1
inactive: all assays above
